Each structure is given as a SMILES string. Records with an inconclusive call do not appear. The source made the active and inactive calls. Calls follow the shape of the dose curve; as a rule, active = well fitted activation curve with a large enough effect in the signal ratio in the repeat runs (not every such curve was filed as active); inconclusive = weak or mixed curves; inactive = flat fitted curve, though single readings scatter; the % refers to the signal ratio.
% is scaled to controls: 0 for no effect and ±100 for the full control effect.

A short description of this test: qHTS assay to identify small molecule agonists of H2AX (AID 1224845). The conditions noted are these: CHO-K1 phospho-H2AX Ser139 HTRF, 3 h; series mostly up to 154 µM; activation (H2AX phosphorylation): at the top concentration. From the text:
National Center for Advancing Translational Sciences [NCATS]
NIH Chemical Genomics Center [NCGC]
U.S. Environmental Protection Agency [EPA]
National Institutes of Environmental Health Sciences [NIEHS]
National Toxicology Program [NTP]
U.S. Food and Drug Administration [FDA]
HTRF phospho-H2AX (Ser139) assay (Cisbio Bioassays, US) enables the quantitative detection of the histone variant H2AX when phosphorylated on serine 139. When double-stranded DNA breaks, either by ionizing radiation or endogenous physiological processes, H2AX becomes phosphorylated at Ser139. This phospho-Ser139 serves as a sensitive biomarker for the detection of such breaks, localizing the site of DNA repair. So, HTRF phospho-H2AX Ser139 is a pertinent assay to study genome stability, the cell cycle, DNA repair, and it serves as a biomarker for cancer, and to understand aging. Wild type CHO-K1 cells were used to identify the inducers of Phospho-H2AX Ser 139 from the Tox21 10K compound collections.
Tox21 Assay Protocol Summary:
The CHO-K1 cells suspended in culture medium containing 10% FBS were dispensed at 1000 cells/ 3 ul/well in 1536-well white wall/solid bottom plates (Greiner Bio-One North America, NC) using a Multidrop Combi (Thermo Fisher Scientific Inc., Waltham, MA). After the assay plates were incubated at 37C overnight, 23 nl of compounds at 15 concentrations (from 5-48 columns) or positive control (from 1 to 4 columns) were transferred to the assay plates using a Pintool station (Wako, San Diego, CA) into each well resulting in a final DMSO concentration of 0.76%. After 3hr incubation at 37C, 1 uL/well Supplemented Lysis buffer (diluted 100 fold blocking reagent in lysis buffer) (HTRF Phospho-H2A.X (S139) Assay kit from Cisbio US Inc., Bedford, MA) was added using a Flying Reagent Dispenser (FRD) (Aurora Discovery, CA). After 10sec spin at 1000 rpm in a plate centrifuge, the assay plates were incubated at room temperature for 30 min. Then followed by the addition of 1 uL/well detection buffer (containing a mixture of two antibodies, one labeled with cryptate, Anti pH2AX (S139)-K and another labeled with d2, Anti H2AX-d2) using FRD. After incubation at room temperature for 24 hr, the time resolved fluorescence at excitation 320 nm and emissions at 665 nm and 620 nm was measured using an Envision plate reader (PerkinElmer, Waltham, MA).
With `CC/C=C1/OC(=O)c2ccccc21`, the “activation (H2AX phosphorylation)” value was 3.55% (inactive).
In the case of `O=c1cc(-c2ccccc2)oc2cc(O)cc(O)c12` it was 3.22% (inactive); in that of `C[C@@H](CN(C)C)CN1c2ccccc2Sc2ccccc21`, 6.92% [at 70.9 µM] (inactive).
Consider `O=C=Nc1cccc(C(F)(F)F)c1`, for which the “activation (H2AX phosphorylation)” value is -0.406% (inactive).
With `CN1CCCC(n2nc(Cc3ccc(Cl)cc3)c3ccccc3c2=O)CC1` (stereo not given), the “activation (H2AX phosphorylation)” value was -4.9% [at 70.9 µM] (inactive).
Consider `CNC(=O)c1cnn(-c2nc(N)c3ncn([C@@H]4O[C@H](CO)[C@@H](O)[C@H]4O)c3n2)c1`, for which the “activation (H2AX phosphorylation)” value is -0.0319% [at 70.9 µM] (inactive).
In the case of `NNC(=O)CP(=O)(c1ccccc1)c1ccccc1`, the “activation (H2AX phosphorylation)” value was 1.65% [at 70.9 µM] (inactive).
The figure for `CC1CC(C)C(=O)C1=O` (stereo not given) is 0.454% (inactive); for `FC(F)(F)c1ccccc1Cl` it is -1.14% (inactive); for `CCCCCC[C@@H](O)C/C=C\CCCCCCCC(=O)O` it is 0.472% (inactive).
In the case of `Cc1[nH]cnc1CN1CCc2c(c3ccccc3n2C)C1=O` it was 1.38% [at 70.9 µM] (inactive); in that of `C=C1c2cccc(O)c2C(O)=C2C(=O)[C@]3(O)C(O)=C(C(N)=O)C(=O)[C@@H](N(C)C)[C@@H]3[C@@H](O)[C@H]12`, -0.752% [at 70.9 µM] (inactive).
The figure for `CCC(=O)C1CC(C(C)C)CC=C1C` (stereo not given) is 0.709% (inactive); for `C/C=C(/C(=C/C)c1ccc(O)cc1)c1ccc(O)cc1` it is -2.11% [at 70.9 µM] (inactive); for `O=C1NCCN1CCO` it is 0.158% (inactive).
In the case of `C=C(C)CCCC(C)CCO` (stereo not given), the “activation (H2AX phosphorylation)” value was 0.427% (inactive).
For the molecule `CCCCC(CC)COP(=O)(O)O` (stereo not given), the “activation (H2AX phosphorylation)” value is -0.255% (inactive).
In the case of `CC(=O)OCC[N+](C)(C)C` it was 0.235% [at 70.9 µM] (inactive); in that of `O=C1Cc2cc(Cl)ccc2N1`, -0.595% [at 70.9 µM] (inactive); in that of `CCCC(=O)C(=O)O`, 2.48% (inactive).
The figure for `CC(C)c1nc(CN(C)C(=O)N[C@H](C(=O)N[C@@H](Cc2ccccc2)C[C@H](O)[C@H](Cc2ccccc2)NC(=O)OCc2cncs2)C(C)C)cs1` is 0.716% [at 70.9 µM] (inactive).
As for `C/C=C\C/C=C/CCCCCCCCOC(C)=O`, the “activation (H2AX phosphorylation)” value is -0.0086% (inactive).
Consider `N#CCCN(CCO)CCO`, for which the “activation (H2AX phosphorylation)” value is 2.95% (inactive).
The figure for `O=C1c2ccccc2C(=O)C1c1nc2ccccc2c(Br)c1O` is 3.16% (inactive); for `CO/N=C(/C(=O)N[C@@H]1C(=O)N2C(C(=O)O)=C(COC(N)=O)CS[C@H]12)c1ccco1` it is -0.115% (inactive); for `OCCN1CCN(CCCN2c3ccccc3Sc3ccc(Cl)cc32)CC1` it is 11.4% [at 70.9 µM] (inactive).
In the case of `CC(=O)Oc1ccc([N+](=O)[O-])cc1CCl` it was 4.19% (inactive).
In the case of `CCOc1ccccc1O[C@H](c1ccccc1)[C@H]1CNCCO1` it was -0.169% [at 70.9 µM] (inactive).
For the molecule `CC(C)=CCC/C(C)=C/CC/C(C)=C/C(=O)OCC(=O)[C@@]1(O)CC[C@H]2[C@@H]3CCC4=CC(=O)C=C[C@]4(C)[C@H]3[C@@H](O)C[C@@]21C`, the “activation (H2AX phosphorylation)” value was -2.59% [at 70.9 µM] (inactive).
In the case of `C[C@H]1c2cccc(O)c2C(O)=C2C(=O)[C@]3(O)C(O)=C(C(N)=O)C(=O)[C@@H](N(C)C)[C@@H]3[C@@H](O)[C@@H]21` it was -0.551% [at 70.9 µM] (inactive).
With `COc1ccccc1N1CCN(CCCCNC(=O)c2ccc(-c3ccc(C(C)=O)cc3)cc2)CC1`, the “activation (H2AX phosphorylation)” value was 0.0663% [at 70.9 µM] (inactive).
Turning to `CC(O)c1ccccc1` (stereo not given), the “activation (H2AX phosphorylation)” value is 0.304% (inactive).
The figure for `COc1ccc(OC(=O)N(CC(=O)O)Cc2ccc(OCCc3nc(-c4ccccc4)oc3C)cc2)cc1` is -6.67% [at 70.9 µM] (inactive); for `CCOc1ccc(Cc2nccc3cc(OCC)c(OCC)cc23)cc1OCC` it is 8.94% [at 70.9 µM] (inactive); for `O=C1NC(=O)c2cc([N+](=O)[O-])ccc21` it is 1.66% (inactive).
In the case of `CCN(CC)CCNC(=O)COc1ccc(OC)cc1` it was 0.836% [at 70.9 µM] (inactive); in that of `OCCOCC#CCOCCO`, -0.721% (inactive).
The figure for `CN1CC(=O)N2[C@H](c3ccc4c(c3)OCO4)c3[nH]c4ccccc4c3C[C@@H]2C1=O` is -1.2% [at 70.9 µM] (inactive).
`OC1(c2ccccc2)CCNCC1`: the “activation (H2AX phosphorylation)” value was -2.24% [at 70.9 µM] (inactive).
The figure for `CC[C@]1(O)C[C@H]2CN(CCc3c([nH]c4ccccc34)[C@@](C(=O)OC)(c3cc4c(cc3OC)N(C=O)[C@H]3[C@@](O)(C(=O)OC)[C@H](OC(C)=O)[C@]5(CC)C=CCN6CC[C@]43[C@@H]65)C2)C1` is -2.2% [at 70.9 µM] (inactive).

The values are drawn from PubChem BioAssay (Tox21).
